Compound activity from PubChem.
Wnt act: Wnt/beta-catenin pathway activation | Wnt/beta-catenin reporter cell assay, activator, plate reader | activation, % at 9.35 µM | 300,000 tested, 1.2% active | AID 743398; in the data active = activation above about 30%, passing the limit was not always enough;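 also: 0% = neutral control wells and 100% = positive control wells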
MLL AF4-AF9 inh: inhibitors of human MLL-AF4/AF9 interaction. inhibition, % at 10 µM. 350,000 tested, 0.47% active. AlphaScreen, biotin-AF4 peptide binding to FLAG-AF9. P42568;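 active = every replicate reaching a set inhibition limit, whatever the replicate mean, cut at about 25% in these data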;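 also: 0% = plate neutral control median and 100% = total signal loss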
Target sequence (P42568 whole entry, looked up): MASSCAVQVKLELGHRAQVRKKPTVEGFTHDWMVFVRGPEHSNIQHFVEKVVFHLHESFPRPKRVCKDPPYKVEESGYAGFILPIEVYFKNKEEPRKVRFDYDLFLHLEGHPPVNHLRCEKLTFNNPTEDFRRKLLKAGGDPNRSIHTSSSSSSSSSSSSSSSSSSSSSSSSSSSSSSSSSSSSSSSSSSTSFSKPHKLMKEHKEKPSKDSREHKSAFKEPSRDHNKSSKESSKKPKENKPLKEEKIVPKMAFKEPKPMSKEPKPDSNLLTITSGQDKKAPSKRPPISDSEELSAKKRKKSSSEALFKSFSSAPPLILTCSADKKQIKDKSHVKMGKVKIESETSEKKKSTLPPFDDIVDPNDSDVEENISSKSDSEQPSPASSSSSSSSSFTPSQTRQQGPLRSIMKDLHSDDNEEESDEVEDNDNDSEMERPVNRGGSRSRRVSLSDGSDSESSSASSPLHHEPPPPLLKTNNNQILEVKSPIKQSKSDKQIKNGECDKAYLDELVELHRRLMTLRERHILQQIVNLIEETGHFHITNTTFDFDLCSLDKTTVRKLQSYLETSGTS
FGF22 binding: binders of recombinant human FGF22 by thermal shift. Q9HCT0. SYPRO orange fluorescence; percent of sucrose octasulfate shift, DMSO zero. activity (Tm shift, normalised), % at 9.99 µM. 340,000 tested, 1.5% active;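 active = mean Tm shift, scaled 0 neutral to 100 positive control, at about 1.3% or above, every replicate too, limit read from the data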
SMARCA2 activ: increases SMARCA2 function in MMTV reporter cells. MG213 cells, MMTV-luciferase reporter, dexamethasone, overnight. activation, % at 9.1 µM. 370,000 tested, 1% active; in the data active = activation above about 7.8%;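 also: 0% = vehicle wells and 100% = reference activator wells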
esBAF inh: inhibitors of esBAF chromatin remodeling in mouse ES cells; Bmi1-luciferase knock-in reporter, 24 h; 100% = twice the neutral-well signal; reporter increase, % at 12.5 µM; 350,000 tested, 2% active; in the data active = activation above about 40%;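 also: 0% = median of the plate's neutral control wells and 100% = double that signal; a rise in the Bmi1 reporter signal indicates esBAF inhibition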
MITF TRPM1 HTS: MITF TRPM1 promoter activation in melanoma cells | 300,000 tested, 0.75% active | activation, % at 12.5 µM | SK-MEL-5 TRPM1-promoter luciferase, 24 h; % of positive control, neutral wells = 0;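 active = mean activation of at least 80% with every replicate also reaching 80%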;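 also: 0% = neutral control wells and 100% = parthenolide positive control wells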
Numbers without * were called inactive. Only some compounds are listed: those with a hit (about 4.3% of all), similar ones and a draw of the others.

CCOc1ccc(-c2nnc(N)s2)cc1 was read as SMARCA2 activ 3, esBAF inh 60* and MITF TRPM1 HTS 57.
Screening COc1ccccc1-c1cc(C(=O)NC(C)c2ccccc2)no1 (stereo not drawn) returned SMARCA2 activ -3, esBAF inh -3 and MITF TRPM1 HTS 5.
O=C(c1ccco1)N(CCO)Cc1cc2cc3c(cc2[nH]c1=O)OCO3 was read as Wnt act 0, MLL AF4-AF9 inh -18, FGF22 binding 43*, SMARCA2 activ -4, esBAF inh -1 and MITF TRPM1 HTS -10.
`COC(=O)C[C@H]1CC[C@@H]2[C@H](COc3ccc(NS(=O)(=O)c4ccccc4F)cc3C(=O)N2C)O1` gave FGF22 binding 0 and esBAF inh -4.
For CCOc1cc(CNc2nn[nH]n2)ccc1OCC(=O)NC(C)(C)C the results were Wnt act 0, MLL AF4-AF9 inh -1, FGF22 binding 44*, SMARCA2 activ -3, esBAF inh -1 and MITF TRPM1 HTS 2.
Screening N#Cc1c(/N=C/c2ccco2)sc2c1CCCCC2 returned Wnt act -5, SMARCA2 activ 0, esBAF inh -1 and MITF TRPM1 HTS 3.
`CC(NC(=O)Cn1cc2c(n1)CCCCC2)c1ccccc1` (stereo not drawn) gave Wnt act 1, MLL AF4-AF9 inh 0, FGF22 binding 0, SMARCA2 activ -1, esBAF inh -10 and MITF TRPM1 HTS -2.
Screening C[C@@H]1CN([C@H](C)CO)C(=O)Cc2cc(NC(=O)Cn3cnnn3)ccc2O[C@H]1CN(C)C(=O)Nc1cccc2ccccc12 returned FGF22 binding 0 and esBAF inh -1.
CCS(=O)(=O)N1CCCCN2[C@H](CO)[C@H](c3ccc(-c4ccc(C#N)cc4)cc3)[C@H]2C1 was read as MLL AF4-AF9 inh 4, FGF22 binding 0 and esBAF inh -3.
O=C(Nc1ccc(Cl)c(Cl)c1)Nc1ccccc1NS(=O)(=O)c1cccs1 was read as Wnt act -2, MLL AF4-AF9 inh 0, FGF22 binding 1.7*, SMARCA2 activ -2, esBAF inh -4 and MITF TRPM1 HTS 9.
`Cc1noc(C)c1S(=O)(=O)Nc1ccc2c(c1)C(=O)N([C@H](C)CO)C[C@@H](C)[C@@H](CN(C)Cc1ccncc1)O2` gave MLL AF4-AF9 inh -3, FGF22 binding 0 and esBAF inh 0.
For Cc1cccc(C)c1NC(=O)COn1nnc2ccc(C(F)(F)F)cc21 the results were Wnt act -3, MLL AF4-AF9 inh 1, FGF22 binding 0, SMARCA2 activ 0 and MITF TRPM1 HTS 1.
Screening Cc1c(C(=S)Nc2ccccc2)cnn1-c1ccc([N+](=O)[O-])cc1 returned SMARCA2 activ -3 and MITF TRPM1 HTS 14.
Screening C[C@@H]1CN([C@@H](C)CO)C(=O)c2cc(NC(=O)CCC(F)(F)F)ccc2O[C@@H](C)CCCCO[C@H]1CN(C)Cc1ccc(C(=O)O)cc1 returned MLL AF4-AF9 inh -5, FGF22 binding 1 and esBAF inh -2.
For Cc1ccsc1C(=O)NCCc1c[nH]c2ccccc12 the results were Wnt act 24, MLL AF4-AF9 inh 0, FGF22 binding 0, SMARCA2 activ 3, esBAF inh 50* and MITF TRPM1 HTS 50.
Screening O=C(O)CC(NC(=O)C12CC3CC(CC(C3)C1)C2)c1cccc([N+](=O)[O-])c1 (stereo not drawn) returned Wnt act -3, MLL AF4-AF9 inh 0, FGF22 binding 43*, SMARCA2 activ 3, esBAF inh -8 and MITF TRPM1 HTS -3.
Screening CN=C(c1ccco1)n1c(=S)nc(-c2ccco2)n(C)c1=S returned Wnt act 0, SMARCA2 activ 8, esBAF inh 9 and MITF TRPM1 HTS -8.
C[C@@H]1CN([C@@H](C)CO)C(=O)Cc2cc(NS(=O)(=O)c3cn(C)cn3)ccc2O[C@@H]1CN(C)Cc1ccc(C(F)(F)F)cc1 was read as MLL AF4-AF9 inh -3 and esBAF inh 0.
Screening O=C(N[C@H]1CC[C@H](CCNS(=O)(=O)c2ccc(F)cc2)O[C@@H]1CO)c1cccc(F)c1 returned MLL AF4-AF9 inh -2, FGF22 binding 0 and esBAF inh -1.
CC(C)NC(=O)N[C@@H]1C=C[C@H](CC(=O)O)O[C@@H]1CO was read as MLL AF4-AF9 inh -1, FGF22 binding 0 and esBAF inh 1.
`C[C@@H]1CN([C@H](C)CO)C(=O)c2cccc(NC(=O)c3cnccn3)c2O[C@@H]1CN(C)S(=O)(=O)c1ccc(F)cc1` gave MLL AF4-AF9 inh -5, FGF22 binding 0 and esBAF inh -4.
CC1CCc2sc(C(=O)NCC3CCCO3)cc2C1 (stereo not drawn) was read as Wnt act 40*, MLL AF4-AF9 inh -20, FGF22 binding 1, SMARCA2 activ 4, esBAF inh 20 and MITF TRPM1 HTS 101*.
For CCOc1ccc(NC(=O)Cc2ccccc2)cc1 the results were Wnt act 35*, SMARCA2 activ 5, esBAF inh 66* and MITF TRPM1 HTS 83*.
For O=C(COC(=O)CCC(=O)c1ccc(Cl)cc1)NCc1ccc(F)cc1 the results were Wnt act -3, MLL AF4-AF9 inh 7, FGF22 binding 43*, SMARCA2 activ 0, esBAF inh 9 and MITF TRPM1 HTS 6.
Screening Oc1cc(Nc2cccnc2)cc2cccnc12 returned Wnt act 3, MLL AF4-AF9 inh 39*, FGF22 binding -1, SMARCA2 activ 0, esBAF inh -48 and MITF TRPM1 HTS -38.
Screening CC1Oc2ccccc2N(CC(=O)N2CCCCC2)C1=O (stereo not drawn) returned Wnt act -3, MLL AF4-AF9 inh 30*, FGF22 binding 0, SMARCA2 activ -3, esBAF inh -4 and MITF TRPM1 HTS -4.
For COCC(=O)Nc1ccc2c(c1)C(=O)N(C)[C@@H]1CC[C@H](CC(=O)NCc3cccc(F)c3)O[C@@H]1CO2 the results were FGF22 binding 0 and esBAF inh 0.
Screening COc1ccc(OC)c(NC(=O)Nc2nc(C(N)c3ccccc3Cl)cs2)c1 (stereo not drawn) returned Wnt act 3, MLL AF4-AF9 inh 26*, FGF22 binding 0, SMARCA2 activ -4 and esBAF inh -4.
`CCC(SC1=Nc2ccccc2C2=NC(CC(C)C)C(=O)N12)C(=O)Nc1ccc2c(c1)OCO2` (stereo not drawn) gave Wnt act 6, SMARCA2 activ -1, esBAF inh 51* and MITF TRPM1 HTS 11.
O=C(N/N=C/c1sc(=O)n(-c2ccccc2)c1Cl)c1ccccc1 was read as Wnt act 75*, MLL AF4-AF9 inh 4, FGF22 binding 0, SMARCA2 activ 4 and MITF TRPM1 HTS 60.
